Source: PubChem BioAssay (Tox21)
Records with an inconclusive call do not appear. Activity calls are given as the source filed them. Unless noted, the call rests on the fitted dose curve; in most records, active means well fitted curve in the direction sought with a large enough effect in the repeat runs; inconclusive means weak or mixed curves; inactive means no such curve, though single readings can be large; an effect the other way counts as inactive or inconclusive.

How the values were obtained:
[1] = qHTS RealTime-Glo MT Cell Viability Assay in HEK293 cells - 0 hour (AID 1224880); further: top concentration of the series differs between compounds; nearly all actives have a fitted effect of over 45% in size
In short: (§1)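 Tox21 screen in HEK293 using RealTime-Glo MT chemistry, with cells and reagent co-dispensed. Luminescence proportional to viable cell number was captured at intervals during 40 h compound exposure at 37 C.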

[2] = A CellTox Green Cytotoxicity Assay to monitor cytotoxicity in HEK293 cells - 32 hour (AID 1224881); further: nearly all actives have a fitted effect of over 40% in size
In short: (§2)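 Seeding of HEK293 cells together with cytotoxicity dye preceded a 5 h incubation at 37 C/5% CO2. Test compounds in DMSO were then added and fluorescence monitored across 40 h.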

[3] = A CellTox Green Cytotoxicity Assay to monitor cytotoxicity in HepG2 cells - 0 hour (AID 1224882); further: nearly all actives have a fitted effect of over 35% in size
In short: (§3)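 Nonlytic assay: viable cells exclude the dye, so fluorescence scales with cell death. HepG2 at 600 cells/well, compounds added after 5 h, signal read across 40 h.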

[4] = A CellTox Green Cytotoxicity Assay to monitor cytotoxicity in HepG2 cells - 32 hour (AID 1224883); further: nearly all actives have a fitted effect of over 50% in size
In short: as §3

[5] = A CellTox Green Cytotoxicity Assay to monitor cytotoxicity in HEK293 cells - 8 hour (AID 1224884); further: nearly all actives have a fitted effect of over 35% in size
In short: as §2

[6] = qHTS RealTime-Glo MT Cell Viability Assay in HepG2 cells - 16 hour (AID 1224885); further: nearly all actives have a fitted effect of over 50% in size
In short: (§4)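 HepG2 suspension premixed with RealTime-Glo reagents is plated at 600 cells per well and left 5 h at 37 C/5% CO2. Compounds in DMSO then go in, and bioluminescence reflecting viable cell number is recorded over 40 h.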

[7] = qHTS RealTime-Glo MT Cell Viability Assay in HEK293 cells - 24 hour (AID 1224886); further: top concentration of the series differs between compounds; nearly all actives have a fitted effect of over 50% in size
In short: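 Reads taken at 0, 8, 16, 24, 32 and 40 h from the same wells. HEK293 cells (600/well) carried RealTime-Glo reagents from seeding, with compound added after a 5 h settle at 37 C.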

[8] = qHTS RealTime-Glo MT Cell Viability Assay in HEK293 cells - 8 hour (AID 1224887); further: top concentration of the series differs between compounds; nearly all actives have a fitted effect of over 50% in size
In short: as §1

[9] = A CellTox Green Cytotoxicity Assay to monitor cytotoxicity in HEK293 cells - 16 hour (AID 1224888); further: nearly all actives have a fitted effect of over 35% in size
In short: as §2

[10] = qHTS RealTime-Glo MT Cell Viability Assay in HepG2 cells - 0 hour (AID 1224889); further: nearly all actives have a fitted effect of over 50% in size
In short: as §4

[11] = A CellTox Green Cytotoxicity Assay to monitor cytotoxicity in HepG2 cells - 8 hour (AID 1224890); further: nearly all actives have a fitted effect of over 45% in size
In short: as §3

[12] = qHTS assay to identify small molecule antagonists of the estrogen receptor alpha (ER-alpha) signaling pathway using the BG1 cell line in the presence of 0.1 nM 17-beta-estradiol - cell viability counter screen (AID 1259241); further: nearly all actives have a fitted effect of over 40% in size
In short: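 Measures cytotoxicity alongside the ER-alpha antagonist readout: VM7Luc4E2 cells, charcoal-stripped serum, 0.1 nM 17beta-estradiol final, 22 hr compound incubation at 37C, CellTiter-Fluor fluorescence.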

[13] = qHTS assay to identify small molecule antagonists of the androgen receptor (AR) signaling pathway using the MDA cell line in the presence of 0.5 nM R1881 - cell viability counter screen (AID 1259242); further: nearly all actives have a fitted effect of over 45% in size
In short: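 R1881 at 0.5 nM final stimulated MDA-kb2 cells during 16 hr compound treatment at 37C. Cytotoxicity read: CellTiter-Fluor fluorescence after 30 min.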

[14] = biological target: Estrogen receptor (Homo sapiens) (UniProt P03372); assay: qHTS assay to identify small molecule antagonists of the estrogen receptor alpha (ER-alpha) signaling pathway using the BG1 cell line in the presence of 0.1 nM 17-beta-estradiol (AID 1259244); further: nearly all actives have a fitted effect of over 50% in size
In short: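 VM7Luc4E2; 4xERE-luciferase; 0.1 nM E2 final; 22 h co-incubation, 37C; ONE-Glo luminescence after 30 min at room temperature.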

[15] = qHTS assay to identify small molecule HDAC inhibitors (AID 1259364);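 further: wild-type HCT-116 cells with endogenous class I/II HDAC activity; top concentration of the series differs between compounds; nearly all actives have a fitted effect of over 45% in size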
In short: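 Relative class I and II HDAC activity is taken from the luminogenic signal in HCT-116 cells, with compound exposure 2 hr and reagent development 30 min at room temperature.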

[16] = qHTS assay to identify small molecule HDAC inhibitors - cell viability counter screen (AID 1259365)
In short: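 Following a 2hr exposure of overnight-plated wild-type HCT-116 cells to DMSO-delivered compounds, CellTiter-Glo was added and luminescence recorded after 30min at room temperature.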

[17] = qHTS assay to identify small molecule antagonists of the sonic hedgehog signaling (Shh) pathway - cell viability counter screen (AID 1259367); further: nearly all actives have a fitted effect of over 55% in size; further: potency means the concentration at half of the fitted maximal effect
In short: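 NIH/3T3-derived Gli1-Luc reporter cells (2,000 per well) rested 4 hr at 37 C, then received DMSO compounds plus conditioned medium. After 23 hr of treatment, CellTiter-Fluor was added for 1 hr at 37C and fluorescence read.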

[18] = qHTS assay to identify small molecule agonists of the sonic hedgehog signaling (Shh) pathway - cell viability counter screen (AID 1259366); further: nearly all actives have a fitted effect of over 50% in size; further: potency means the concentration at half of the fitted maximal effect
In short: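 After a 4hr attachment at 37C, NIH/3T3 cells bearing an integrated Gli1-driven luciferase reporter were dosed with compounds. Treatment lasted 24hr, with the final hour including CellTiter-Fluor for a fluorescence viability measurement.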

[19] = biological target: Androgen receptor (Homo sapiens) (UniProt P10275); assay: qHTS assay to identify small molecule antagonists of the androgen receptor (AR) signaling pathway using the MDA cell line in the presence of 0.5 nM R1881 (AID 1259243); further: nearly all actives have a fitted effect of over 50% in size
In short: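 We exposed MDA-kb2 cells to compounds under 0.5 nM R1881 stimulation for 16 hr at 37C and quantified MMTV-driven luciferase by luminescence.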

[20] = qHTS assay to identify small molecule phospholipidosis (PLD) inducers (AID 1259344; active means well fitted curve in the direction sought with a large enough effect; an effect the other way counts as inactive or inconclusive)
In short: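 HepG2 cells on collagen I, attached 4 h at 37 C, were co-treated with compound and LipidTOX Red dye for 24 h at 37 C, then fixed with paraformaldehyde plus Hoechst 33342 and imaged by high-content microscopy for phospholipid accumulation.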

Measured: Potency

Sequence of Estrogen receptor (Homo sapiens) (P03372 whole entry, looked up): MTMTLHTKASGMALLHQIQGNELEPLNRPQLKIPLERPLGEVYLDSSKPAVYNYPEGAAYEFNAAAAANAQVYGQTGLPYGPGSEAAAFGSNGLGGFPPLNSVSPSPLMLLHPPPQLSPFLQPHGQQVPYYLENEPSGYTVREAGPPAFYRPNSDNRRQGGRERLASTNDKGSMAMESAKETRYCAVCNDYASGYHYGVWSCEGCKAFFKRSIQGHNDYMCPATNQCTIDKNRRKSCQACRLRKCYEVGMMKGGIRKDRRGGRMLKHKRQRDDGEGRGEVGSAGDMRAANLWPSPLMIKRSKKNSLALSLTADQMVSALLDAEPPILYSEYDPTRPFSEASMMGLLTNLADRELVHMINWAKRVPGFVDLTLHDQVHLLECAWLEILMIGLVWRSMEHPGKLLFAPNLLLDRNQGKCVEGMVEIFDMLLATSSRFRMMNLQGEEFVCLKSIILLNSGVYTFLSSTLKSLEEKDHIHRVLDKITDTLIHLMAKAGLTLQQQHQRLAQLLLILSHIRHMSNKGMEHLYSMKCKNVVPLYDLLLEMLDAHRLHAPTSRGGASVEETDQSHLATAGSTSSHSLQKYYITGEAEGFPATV
Sequence of Androgen receptor (Homo sapiens) (P10275 whole entry, looked up): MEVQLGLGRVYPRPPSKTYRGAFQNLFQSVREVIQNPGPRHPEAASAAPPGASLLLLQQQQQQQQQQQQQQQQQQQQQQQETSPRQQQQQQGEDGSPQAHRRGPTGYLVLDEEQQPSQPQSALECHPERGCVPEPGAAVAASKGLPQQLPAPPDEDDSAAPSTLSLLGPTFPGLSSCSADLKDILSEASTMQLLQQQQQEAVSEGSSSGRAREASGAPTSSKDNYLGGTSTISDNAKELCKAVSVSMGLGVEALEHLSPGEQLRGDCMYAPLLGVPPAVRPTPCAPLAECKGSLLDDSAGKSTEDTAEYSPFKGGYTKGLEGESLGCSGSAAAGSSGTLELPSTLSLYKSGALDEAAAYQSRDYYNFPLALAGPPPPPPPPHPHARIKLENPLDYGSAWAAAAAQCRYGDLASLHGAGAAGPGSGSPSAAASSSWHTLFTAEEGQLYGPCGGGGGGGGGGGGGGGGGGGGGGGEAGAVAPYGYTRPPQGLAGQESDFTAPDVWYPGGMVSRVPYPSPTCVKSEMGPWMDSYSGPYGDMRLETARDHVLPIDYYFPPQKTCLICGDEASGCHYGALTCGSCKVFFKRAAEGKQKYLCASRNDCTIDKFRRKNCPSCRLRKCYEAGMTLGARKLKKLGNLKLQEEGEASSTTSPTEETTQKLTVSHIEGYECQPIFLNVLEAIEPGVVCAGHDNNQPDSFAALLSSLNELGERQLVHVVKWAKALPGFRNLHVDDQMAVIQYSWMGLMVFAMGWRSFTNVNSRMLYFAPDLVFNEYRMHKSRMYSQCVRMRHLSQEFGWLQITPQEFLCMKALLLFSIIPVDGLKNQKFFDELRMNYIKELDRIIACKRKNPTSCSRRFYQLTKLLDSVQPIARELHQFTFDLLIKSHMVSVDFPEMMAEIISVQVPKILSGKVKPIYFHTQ

CCCCCCCCCCCCSC#N
not listed: [18] | [19] | [20]
inactive: all other assays above

CCOC(OCC)OCC
not listed: [19] | [20]
inactive: all other assays above

CCOCCn1c(N2CCCN(C)CC2)nc2ccccc21
not listed: [14]
inactive: all other assays above

Nc1ccc(F)cc1F
not listed: [20]
inactive: all other assays above

NC(=O)c1cc[n+](CC2=C(C(=O)[O-])N3C(=O)[C@@H](NC(=O)Cc4cccs4)[C@H]3SC2)cc1
not listed: [14] | [18] | [19]
inactive: all other assays above

CC(C)Cc1nccs1
not listed: [14] | [19] | [20]
inactive: all other assays above

CCCCC(CC)COCCC#N (stereo not drawn)
not listed: [14] | [19] | [20]
inactive: all other assays above

FC(F)(Cl)C(F)(Cl)Cl
not listed: [20]
inactive: all other assays above

O=C(O)c1ccncc1
not listed: [14] | [20]
inactive: all other assays above

CC(C)Oc1ccccc1O
not listed: [19] | [20]
inactive: all other assays above

O=c1[nH][nH]c2ccccc12
not listed: [14] | [16] | [20]
inactive: all other assays above

CCCC1CCCC(=O)O1 (stereo not drawn)
not listed: [19] | [20]
inactive: all other assays above

C=CC(C)CCC=C(C)C (stereo not drawn)
not listed: [14] | [19] | [20]
inactive: all other assays above

O=C(Nc1ccccc1)c1cc([N+](=O)[O-])ccc1Cl
active: [18] 61.1 µM | [17] 54.5 µM
not listed: [14] | [19] | [20]
inactive: all other assays above
